These results are taken from PubChem BioAssay (NCATS).

Inconclusive results are not listed. Where a call stands in place of a potency, no number is given. The source made the active and inactive calls. Unless noted, calls come from the whole dose curve; as a rule, active = well fitted curve in the direction sought with a large enough effect; inconclusive = small, poorly fitted or top-dose-only effect, or another doubt; inactive = no such curve, though single readings can be large; an effect the other way counts as inactive or inconclusive.

Experiment [1] addresses Luciferin 4-monooxygenase (Photinus pyralis) (UniProt P08659). As to the kind of experiment: Biochemical firefly luciferase enzyme assay for NPC (AID 624030).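 Note: purified P. pyralis luciferase at 10 nM with luciferin and ATP substrate; series mostly up to about 59 µM; nearly all actives have a fitted effect of over 70% in size.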 Put shortly:
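Counter-screen for direct inhibition of the luciferase enzyme by approved-drug library compounds, run at 10 nM enzyme in 50 mM Tris acetate (final). Luminescence was read within 5 min of enzyme-buffer addition and normalized to PTC124 versus DMSO (0%).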

Experiment [2] deals with Voltage-gated inwardly rectifying potassium channel KCNH2 (Homo sapiens) (UniProt Q12809). As to the kind of experiment: qHTS Assay for Small Molecule Inhibitors of the Human hERG Channel Activity (AID 588834).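 Note: lower thallium flux fluorescence means stronger hERG block; nearly all actives have a fitted effect of over 50% in size.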 Note: potency is the fitted concentration of half-maximal effect. Summed up: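 Homogeneous FluxOR thallium flux assay using hERG-expressing U2OS cells (BacMam). Compound treatment about 10 minutes preceded stimulation; reduced fluorescence taken as channel block.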
Voltage-gated inwardly rectifying potassium channel KCNH2 (Homo sapiens), sequence (Q12809 whole entry, looked up): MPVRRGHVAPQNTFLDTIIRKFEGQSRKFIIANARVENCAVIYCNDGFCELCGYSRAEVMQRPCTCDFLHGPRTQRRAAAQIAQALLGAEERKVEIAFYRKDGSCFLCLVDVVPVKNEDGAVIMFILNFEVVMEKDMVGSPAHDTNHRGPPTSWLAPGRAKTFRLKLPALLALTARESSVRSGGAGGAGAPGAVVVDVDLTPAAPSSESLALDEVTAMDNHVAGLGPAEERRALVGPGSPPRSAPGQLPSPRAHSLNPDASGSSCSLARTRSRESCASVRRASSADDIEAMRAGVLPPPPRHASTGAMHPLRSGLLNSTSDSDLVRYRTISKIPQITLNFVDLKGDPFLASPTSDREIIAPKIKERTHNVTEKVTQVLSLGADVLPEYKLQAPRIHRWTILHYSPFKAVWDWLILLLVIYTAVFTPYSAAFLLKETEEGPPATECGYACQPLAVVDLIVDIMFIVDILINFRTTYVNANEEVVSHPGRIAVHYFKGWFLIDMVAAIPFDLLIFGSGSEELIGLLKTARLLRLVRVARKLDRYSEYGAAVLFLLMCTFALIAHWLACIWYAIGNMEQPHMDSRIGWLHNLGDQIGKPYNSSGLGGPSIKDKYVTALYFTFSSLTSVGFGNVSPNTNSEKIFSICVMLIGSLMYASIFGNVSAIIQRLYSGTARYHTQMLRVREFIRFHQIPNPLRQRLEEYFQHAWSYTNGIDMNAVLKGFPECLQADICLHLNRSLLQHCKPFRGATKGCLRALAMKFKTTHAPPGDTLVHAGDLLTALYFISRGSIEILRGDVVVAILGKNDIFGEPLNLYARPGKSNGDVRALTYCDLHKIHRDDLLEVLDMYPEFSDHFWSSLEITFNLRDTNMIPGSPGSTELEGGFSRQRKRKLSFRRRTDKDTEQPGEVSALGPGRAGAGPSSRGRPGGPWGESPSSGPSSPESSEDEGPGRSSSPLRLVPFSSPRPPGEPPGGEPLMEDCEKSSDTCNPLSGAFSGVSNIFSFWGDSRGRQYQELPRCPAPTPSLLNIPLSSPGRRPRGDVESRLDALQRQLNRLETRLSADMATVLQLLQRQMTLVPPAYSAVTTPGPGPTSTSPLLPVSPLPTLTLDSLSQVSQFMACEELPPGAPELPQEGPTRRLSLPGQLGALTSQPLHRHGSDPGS
Background: Quantitative high-throughput screening tests each substance at several concentrations.

Experiment [3] is described as follows: S16 Schwann cell viability assay (CellTiter-Glo assay) (AID 624031). Note: potency is the fitted concentration of half-maximal effect; nearly all actives have a fitted effect of over 70% in size. Put shortly: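 Following overnight culture in 10% FBS DMEM, parental S16 rat Schwann cells are dosed for 24 h at 37 °C. Viability is read as CellTiter-Glo luminescence and expressed as % activity relative to DMSO (0%) and no-cell wells.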
On the technique in general: Cellular ATP, detected with luciferase, serves as a proxy for viable cell number.

A short description of experiment [4]: S16 Schwann cell PMP22 intronic element firefly luciferase assay (AID 624032). Note: potency is the fitted concentration of half-maximal effect; nearly all actives have a fitted effect of over 30% in size. Summed up:
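Rat S16 Schwann cells stably carrying a PMP22 intronic element-driven Fluc reporter were seeded overnight, then exposed to compounds for 24 h at 37 °C. Luminescence was normalized to PTC124 (positive control) and DMSO (0% activity).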

Experiment [5] is described as follows: S16 Schwann cell PMP22 intronic element beta-lactamase assay (AID 624044; calls by dose curve; note: nearly all actives have a fitted effect of over 15% in size). Put shortly: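 Beta-lactamase reporter under a PMP22 intronic regulatory element in stable S16 rat Schwann cells; 24 h compound exposure. 460 nm blue signal normalized between DMSO (0%) and potassium clavulanate, with 535 nm FRET tracking viability; curves classed by r2 and response.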

The target in experiment [6] is Glutaminase kidney isoform, mitochondrial (Homo sapiens) (UniProt O94925). Kind of experiment: qHTS for Inhibitors of Glutaminase (GLS): LOPAC Validation (AID 624146).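 Note: glutamate product detected by oxidase and peroxidase coupled Amplex red fluorescence gain; series mostly up to about 46 µM; nearly all actives have a fitted effect of over 60% in size.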 Summed up: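 Assay buffer: 45 mM KH2PO4 pH 8.2, 0.02% Tween-20. hKGA acts on L-glutamine (1 mM solution added); product glutamate is reported by an oxidase/peroxidase Amplex Red coupling, with fluorescence taken at baseline and 30 min.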
Glutaminase kidney isoform, mitochondrial (Homo sapiens), sequence (O94925 whole entry, looked up, canonical isoform): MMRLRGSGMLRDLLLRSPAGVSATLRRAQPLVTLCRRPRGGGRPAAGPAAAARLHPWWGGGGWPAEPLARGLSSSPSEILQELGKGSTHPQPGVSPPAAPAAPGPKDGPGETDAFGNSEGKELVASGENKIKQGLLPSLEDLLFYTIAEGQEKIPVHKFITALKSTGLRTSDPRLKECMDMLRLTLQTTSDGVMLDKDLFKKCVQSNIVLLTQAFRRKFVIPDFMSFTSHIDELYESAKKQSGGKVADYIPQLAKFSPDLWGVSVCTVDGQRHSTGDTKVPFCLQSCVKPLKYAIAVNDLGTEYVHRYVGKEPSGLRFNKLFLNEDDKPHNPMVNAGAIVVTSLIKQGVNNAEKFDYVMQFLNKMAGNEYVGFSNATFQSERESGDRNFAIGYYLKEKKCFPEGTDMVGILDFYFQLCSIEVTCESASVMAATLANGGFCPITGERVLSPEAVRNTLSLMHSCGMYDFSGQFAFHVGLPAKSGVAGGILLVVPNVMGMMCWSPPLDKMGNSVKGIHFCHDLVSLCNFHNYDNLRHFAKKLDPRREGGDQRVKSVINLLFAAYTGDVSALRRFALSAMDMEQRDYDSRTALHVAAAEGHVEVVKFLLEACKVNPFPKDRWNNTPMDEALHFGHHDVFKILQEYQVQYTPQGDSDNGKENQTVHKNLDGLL

Experiment [7] can be described thus: qHTS of Trypanosoma Brucei Inhibitors: LOPAC Validation (AID 624147). Put shortly:
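Glycolytic pyruvate kinase of T. brucei was incubated with substrate, test compound and 130 uM ADP for 45 minutes at room temperature. Luminescent Kinase-Glo Plus signal was measured after 10 minutes.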

The target of experiment [8] is Glucagon-like peptide 1 receptor (Homo sapiens) (UniProt P43220). As to the kind of experiment: qHTS of GLP-1 Receptor Agonists: LOPAC Validation (AID 624148).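 Note: higher luminescence signal means agonism.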 Summed up:
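HEK293 cells stably co-expressing a cAMP-responsive luciferase reporter and a hypersensitive GLP-1R were plated 12 h at 37 °C and exposed to compounds for 4-6 hr at 37 °C, 5% CO2. Luminescence was read 12 min after adding detection reagent.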

Experiment [9] can be described thus: HTS Assay for Allosteric Antagonists of the Human D2 Dopamine Receptor: Hit Validation in HTRF (AID 624455). Put shortly: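 HTRF read-out; cells stably expressing D1 receptor; hits scored for inhibition of D1-mediated response. Primary screen: calcium flux, force-coupled inducible Hek293 Trex D2 line, antagonism vs EC80 dopamine.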
On the technique in general: In TR-FRET formats the signal depends on donor and acceptor labels being close together.

Glucagon-like peptide 1 receptor (Homo sapiens), sequence (P43220 whole entry, looked up): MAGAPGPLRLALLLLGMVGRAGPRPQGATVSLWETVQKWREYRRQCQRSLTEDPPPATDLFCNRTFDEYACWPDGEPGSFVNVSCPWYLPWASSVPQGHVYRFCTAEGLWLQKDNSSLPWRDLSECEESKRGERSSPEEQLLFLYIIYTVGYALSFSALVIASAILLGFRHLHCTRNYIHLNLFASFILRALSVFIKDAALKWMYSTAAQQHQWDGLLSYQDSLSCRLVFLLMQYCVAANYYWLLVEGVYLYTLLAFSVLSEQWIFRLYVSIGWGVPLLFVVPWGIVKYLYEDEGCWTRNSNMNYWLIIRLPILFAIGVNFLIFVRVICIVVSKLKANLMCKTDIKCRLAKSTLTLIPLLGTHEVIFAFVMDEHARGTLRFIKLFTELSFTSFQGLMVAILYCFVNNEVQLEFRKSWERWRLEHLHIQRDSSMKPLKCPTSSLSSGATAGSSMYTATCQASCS
Luciferin 4-monooxygenase (Photinus pyralis), sequence (P08659 whole entry, looked up): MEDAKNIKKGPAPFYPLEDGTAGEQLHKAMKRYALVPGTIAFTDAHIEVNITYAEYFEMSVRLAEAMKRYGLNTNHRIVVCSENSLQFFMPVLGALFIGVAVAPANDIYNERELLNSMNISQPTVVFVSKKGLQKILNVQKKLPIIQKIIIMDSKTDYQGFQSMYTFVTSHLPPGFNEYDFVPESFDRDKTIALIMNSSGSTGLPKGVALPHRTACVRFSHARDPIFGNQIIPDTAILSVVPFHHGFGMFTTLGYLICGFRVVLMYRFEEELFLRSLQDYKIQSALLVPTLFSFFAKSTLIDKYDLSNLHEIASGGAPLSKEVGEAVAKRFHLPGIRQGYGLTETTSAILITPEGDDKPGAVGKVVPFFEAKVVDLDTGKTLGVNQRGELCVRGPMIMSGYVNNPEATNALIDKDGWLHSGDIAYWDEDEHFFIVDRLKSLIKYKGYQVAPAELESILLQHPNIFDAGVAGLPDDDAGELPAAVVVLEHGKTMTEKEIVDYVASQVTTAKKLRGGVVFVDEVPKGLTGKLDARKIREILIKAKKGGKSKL

Take `O=C(O)c1ccccc1S`: the Potency entry in [1] was “inactive”.

`CC(C(O)c1ccccc1)N(C)CCOC(c1ccccc1)c1ccccc1` (stereo not given): the Potency result in [1] is “inactive”.

With `CCCCCCCCCCCCCCCC[N+](C)(C)Cc1ccccc1`, the Potency in experiment [2] is 22.4 µM (active); in experiment [3], 16.1 µM (active); in experiment [4] it was 14.4 µM (active). For the same compound, the Potency entry in [1] and in [5] was “inactive” in each case.

Regarding `C[C@H](CN1CCCC1)C(=O)c1ccc(C(F)(F)F)cc1`, the Potency result in experiment [1] was “inactive”.

Turning to `CCOC(=O)c1ccc(NC(=O)CN2CCCCC2)cc1`, in experiment [1], the Potency entry is “inactive”.

As to `CCCCNc1ccc(C(=O)OCCN(CC)CC)cc1`, the Potency result in experiment [1] was “inactive”.

As to `OCCc1ccccc1`, the Potency entry in [1] was “inactive”.

With `CC(NCCC(c1ccccc1)c1ccccc1)c1ccccc1` (stereo not given), the Potency is 2.24 µM (active) in experiment [2] and 25.6 µM (active) in [3]. Also, the Potency entry in [1] and in [5] was “inactive” each time.

For `O=[N+]([O-])c1ccc(-c2nc(-c3ccc(F)cc3)c(-c3ccncc3)[nH]2)cc1`, the Potency in experiment [2] was 8.91 µM (active). The Potency result in experiment [6] is “inactive”. For the same compound, the outcome in experiment [7], in experiment [8] and in experiment [9] was inactive.

Regarding `O=[N+]([O-])c1nccn1CO[C@@H](CO)[C@H](O)CO`, the Potency result in [1] is “inactive”.

As for `COc1ccccc1N1CCN(CCN2C(=O)CC3(CCCC3)CC2=O)CC1`, the Potency in experiment [2] was 1.12 µM (active). Further, the Potency entry in experiment [6] is “inactive”. Besides, the outcome in experiment [7], in experiment [8] and in [9] was inactive.

Consider `CN1CCC(=C2c3ccccc3CCc3cccnc32)CC1`, for which the Potency entry in experiment [1] was “inactive”.

Consider `NCC(=O)O`, for which the Potency result in experiment [1] was “inactive”.

On to `CC(C)(C)c1nnc(NS(=O)(=O)c2ccccc2)s1`, for which the Potency entry in [1] is “inactive”.

Turning to `COc1cc(NS(=O)(=O)c2ccc(N)cc2)nc(C)n1`, in experiment [1], the Potency entry was “inactive”.

Turning to `N=C(N)c1ccc(OCCCOc2ccc(C(=N)N)cc2)cc1`, the Potency entry in experiment [1] is “inactive”.

With `CN(C)c1cc2c(Nc3ccc4c(cnn4Cc4ccccc4)c3)ncnc2cn1`, the Potency entry in experiment [2] is “inactive”. Also, the compound was called inactive in experiment [7], in experiment [8] and in experiment [9].
